Source: PubChem BioAssay
Shown are actives, neighbours in structure and some others; about 7.7% of the full set was active somewhere.
Shh pathway inh: Sonic Hedgehog pathway inhibition. Shh-LIGHT2 Gli-luciferase reporter, 30 h. inhibition, % (no concentration beside the values). 2.1% of 22,000 active. AID 2313;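 active means mean inhibition across valid replicates above about 65%, limit read from the data; inconclusive means mean under the limit, yet half or more replicates past it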;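 further: pathway switched on by Shh-conditioned medium diluted 1 in 25 in low serum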
PD-1 reversal: activators reversing PD-1 mediated T-cell inhibition | activation, % (concentration not given with the values) | AID 2316 | 29,000 tested, under 10 active | primary human CD4 T cells, PD-L1 beads, CellTiter-Glo 96 h; call rule not given here;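 further: 0% = median vehicle wells and 100% = positive control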
NOMO-1 viab: STK33 inhibitor candidate reducing NOMO-1 cell viability. NOMO-1 AML viability, CellTiter-Glo luminescence, 72 h. inhibition, % (test concentration not listed). 7.5% of 37,000 active. AID 2330; in the data active means inhibition above about 80%; inconclusive means no clear call, values can overlap the other calls
Starred values were filed as active, the others as inactive; ? = inconclusive; nt = no result shown.

SMILES	Shh pathway inh	PD-1 reversal	NOMO-1 viab
C[C@@H]1CN([C@H](C)CO)C(=O)Cc2cc(NC(=O)Nc3ccc(C(F)(F)F)cc3)ccc2O[C@@H]1CN(C)S(=O)(=O)c1ccc(F)cc1	18	-1	90*
Cc1ccc2oc(-c3ccc(C)c(NC(=O)COc4ccc(Br)cc4)c3)nc2c1	nt	3	44
C[C@@H]1CCCCO[C@H](CN(C)Cc2ccccc2)[C@@H](C)CN([C@H](C)CO)C(=O)c2cc(NS(=O)(=O)c3cccs3)ccc2O1	18	0	28
Cc1ccc(S(=O)(=O)N(C)C[C@@H]2Oc3ccc(NC(=O)Nc4ccc(C(F)(F)F)cc4)cc3C(=O)N([C@H](C)CO)C[C@H]2C)cc1	-5	-1	97*
Cc1ccc(S(=O)(=O)Nc2ccc3c(c2)C(=O)N([C@H](C)CO)C[C@H](C)[C@H](CN(C)C(=O)Nc2ccc(C(F)(F)F)cc2)OCCCC[C@@H](C)O3)cc1	38	-5	114*
C[C@H](CO)N1C[C@H](C)[C@@H](CN(C)Cc2ccc(C(F)(F)F)cc2)Oc2ccc(NC(=O)Nc3ccccc3)cc2C1=O	-17	nt	63
C[C@H](CO)N1C[C@H](C)[C@H](CN(C)Cc2ccc(Oc3ccccc3)cc2)Oc2ccc(NC(=O)Nc3ccccc3)cc2CC1=O	-23	1	45
O=C(O)CCS(=O)(=O)c1nc(-c2ccccc2)cc(C(F)(F)F)n1	nt	0	23
C[C@H]1CN([C@@H](C)CO)C(=O)c2cc(NC(=O)C3CCCCC3)ccc2O[C@H]1CN(C)Cc1ccncc1	nt	-1	97*
C[C@H](CO)N1C[C@H](C)[C@H](CN(C)CC2CCCCC2)Oc2ccc(NC(=O)Nc3ccc(F)cc3)cc2C1=O	nt	nt	13
CC1=NNC(=O)C1Oc1ccc(Cl)cc1Cl (configuration not stated)	3	0	12
C=CCNC(=O)COc1ccc(Cl)cc1Cl	-56	1	115*
CCCn1c(-c2cccs2)n[nH]c1=O	-26	-2	-2
Cc1ccc(S(=O)(=O)c2ccc(-c3ccccc3)cc2)cc1	nt	3	12
CCCN1C(=O)C(O)(CC(=O)c2ccc(OC)c([N+](=O)[O-])c2)c2ccccc21 (configuration not stated)	nt	nt	118*
COc1ccc(C(=O)CSc2n[nH]c(-c3ccc(C)cc3)n2)cc1	nt	nt	14
COc1ccc(S(=O)(=O)Nc2ccc3c(c2)CC(=O)N([C@@H](C)CO)C[C@@H](C)[C@@H](CN(C)Cc2ccc(Cl)c(Cl)c2)O3)cc1	38	nt	107*
C[C@@H]1CN([C@H](C)CO)C(=O)c2cc(NC(=O)Nc3ccc(C(F)(F)F)cc3)ccc2O[C@@H]1CN(C)C(=O)Nc1ccc(F)cc1	18	-4	84*
C[C@@H]1CCCCO[C@@H](CN(C)Cc2ccncc2)[C@@H](C)CN([C@H](C)CO)C(=O)c2cc(NS(=O)(=O)c3ccc(Cl)cc3)ccc2O1	nt	-1	17
CCOc1cc([N+](=O)[O-])ccc1NC(=O)CC1Sc2ccccc2NC1=O (configuration not stated)	nt	-4	110*
Cc1cc(C)c(C#N)c(SCC(O)CSc2ccc(Cl)cc2)n1 (configuration not stated)	nt	0	10
O=[N+]([O-])c1cc(C(F)(F)F)ccc1N(CCO)CCO	nt	nt	5
COC(=O)c1ccccc1NC(=O)C(C)NS(=O)(=O)c1ccc(F)cc1 (configuration not stated)	nt	0	6
CC(=O)OC1CC2(C)C(CCC3C4(C)CCC(=O)C(C)C4C(O)C(=O)C32C)/C1=C(\CCC=C(C)C)C(=O)O (configuration not stated)	27	nt	nt
COc1ccc(NC(=O)Nc2ccc3c(c2)C(=O)N([C@H](C)CO)C[C@H](C)[C@H](CN(C)Cc2ccc(-c4ccccc4)cc2)O3)cc1	nt	0	29
SMILES	Shh pathway inh	PD-1 reversal	NOMO-1 viab
COc1ccc(C)cc1NC(=O)CNS(=O)(=O)c1ccccc1	nt	-1	33
O=C(Nc1ccc(I)cc1C(=O)NCc1cccnc1)c1ccccc1Cl	nt	1	11
Cc1ccc(S(=O)(=O)N(C)C[C@H]2Oc3ccc(NC(=O)Nc4ccc5c(c4)OCO5)cc3CC(=O)N([C@@H](C)CO)C[C@H]2C)cc1	?	-1	48
O=C(Cn1c(=O)oc2ccccc21)Nc1ccc(S(=O)(=O)N2CCOCC2)cc1	nt	0	-2
C[C@H]1CN([C@@H](C)CO)C(=O)Cc2cc(NC(=O)Nc3ccc(C(F)(F)F)cc3)ccc2O[C@H]1CN(C)S(=O)(=O)c1ccc(Cl)cc1	?	-4	115*
O=C(Nc1ccc(-c2nc3cc(NC(=O)C4CCCCC4)ccc3o2)cc1)C1CCCCC1	33	0	99*
Cc1ccc(S(=O)(=O)NC(C)C(=O)Nc2cc(C(F)(F)F)ccc2Cl)cc1 (configuration not stated)	nt	0	19
COc1ccc(NC(=O)Nc2ccc3c(c2)C(=O)N([C@@H](C)CO)C[C@@H](C)[C@@H](CN(C)Cc2ccc4c(c2)OCO4)O3)cc1	nt	nt	9
CCc1nc2sc3c(c2c2nnc(SCC(=O)OC)n12)CCC3	nt	nt	27
C[C@@H]1CN([C@H](C)CO)C(=O)Cc2cc(NC(=O)Nc3ccc(C(F)(F)F)cc3)ccc2O[C@H]1CN(C)C(=O)Nc1ccc(C(F)(F)F)cc1	-8	-3	49
C[C@H](CO)N1C[C@H](C)[C@H](CN(C)CC2CC2)Oc2c(NC(=O)Nc3ccc(C(F)(F)F)cc3)cccc2C1=O	-48	0	44
COc1cc(NS(=O)(=O)c2ccccc2[N+](=O)[O-])c(OC)cc1Cl	nt	nt	10
CCN(CC)S(=O)(=O)c1ccc(Cl)c(C(=O)Oc2ccc(C)c(C)c2)c1	-31	2	23
COc1ccc(NC(=O)N(C)C[C@H]2Oc3ccc(NS(=O)(=O)c4cn(C)cn4)cc3CC(=O)N([C@H](C)CO)C[C@H]2C)cc1	23	1	28
CCN(CC)c1c(C#N)c(SCC(=O)c2cccs2)cc2c1CCCC2	81*	-2	45
Cc1ccc(-c2noc(CN(C(=O)c3ccccc3-c3ccccc3)C(C)C)n2)cc1	nt	nt	87*
C=C(C)C(=O)O[C@H]1[C@H]2C(=C)C(=O)O[C@@H]2C[C@@H](C)/C=C/C(=O)[C@](C)(O)[C@@H]1OC(=O)C(=C)C	3	-11	107*
O=C(COc1cccc(NC(=O)c2ccc([N+](=O)[O-])cc2)c1)c1ccc(F)cc1	nt	nt	46
CS(=O)(=O)N(CC(=O)Nc1ccccc1-c1ccccc1)c1ccccc1Cl	nt	1	-1
CC1(C)C=CC(=O)[C@@]2(C)C1CC(=O)[C@]1(C)C2CC[C@@]2(C)[C@H](c3ccoc3)OC(=O)C3OC321 (some centres not stated)	23	nt	31
C[C@@H]1CN([C@@H](C)CO)C(=O)c2cc(NC(=O)c3ccncc3)ccc2O[C@@H]1CN(C)Cc1ccc(Oc2ccccc2)cc1	84*	-1	63
C(=C\c1ccccc1)/CN1CCN(C(c2ccccc2)c2ccccc2)CC1	5	nt	25
CCc1c(O)nc(SC(C)C(=O)Nc2ccc(Cl)cc2)[nH]c1=O (configuration not stated)	nt	nt	39
CC(=O)OCC/C(=C\CC1(O)C(C)CCC2C(C)(C)CCCC21C)COC(C)=O (configuration not stated)	-7	0	56
